From PubChem BioAssay come the findings set out here.

The experiment is described as follows: probe aNOTCH2 binding on compound microarray – biochemical, small-molecule microarray, 635/667 nm fluorescence, primary screen (AID 1121).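 Also: score merges feature fluorescence read at 667 nm with its signal to noise.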 The note with it: higher = more signal.
In the case of `COc1ccc([C@H]2OC[C@@H]3C[C@@H](Cc4ccccc4)C(=O)N32)cc1`, the composite z-score is -0.164.
The result for `COCCCNC(=O)[C@@H]1c2ccccc2C(=O)N(Cc2ccccc2Cl)[C@H]1c1ccc(CO)cc1` reads 0.151; that for `O=C1C2C=CC(C(O)c3cccc4ccccc34)N(Nc3ccccc3F)C2C(=O)N1c1ccccc1` (stereo not given), 0.0007; that for `COC(=O)[C@@]1(CCS(=O)(=O)c2ccccc2)N=C(c2ccc(OCCCO)cc2)O[C@H]1c1ccccc1CN=[N+]=[N-]`, 0.0657.
The same measure for `C=C[C@H](OC)[C@@H](OC(=O)Nc1ccc(OC)cc1)c1ccc(O)c(F)c1`: -0.217.
The same measure for `C=CCC(OC(C)=O)[C@@H]1[C@@H](N(Cc2ccc(-c3ccccc3)cc2)C(=O)c2cccc3ccccc23)c2cc(OCCCO)ccc2N1C(=O)c1ccc(-c2ccccc2)cc1` (stereo not given in full): -0.0783; for `C=CCOC(=O)[C@H]1[C@@H]2C(=O)O[C@@H](c3ccccc3)[C@@H](c3ccccc3)N2[C@@H](c2ccc(OCCOC(=O)[C@H]3C[C@H]4C(=O)N[C@@H](CCCC[N+](C)(C)C)C(=O)N4[C@H]3c3ccc(O)cc3)cc2)[C@]12C(=O)Nc1ccc(I)cc12`: 0.0482.
In turn, `COC(=O)[C@@]1(Cc2ccc(OC)cc2)[C@@H]2C(=CC(=O)[C@H]2CC(=O)C(=O)N2CCCC2)CN1C(=O)c1ccccc1` returned a composite z-score of -0.152.
The same measure for `C[C@H]1NC(=O)[C@@]23C(=O)N[C@@H](Cc4ccccc4)C2[C@H](C)[C@@]2(C)O[C@H]2C3/C=C/C/C=C\CNC(=O)[C@@H]2CCCN2C1=O` (stereo not given in full): -0.14; for `O=C(OCc1ccccc1)C1=CCC2c3[nH]c4ccccc4c3C(=O)C1N2S(=O)(=O)c1ccccc1[N+](=O)[O-]` (stereo not given): 0.285.
The result for `COC(=O)[C@@]1(Cc2ccc(OC)cc2)[C@H]2c3cc(C(=O)N4CCCC4)n(Cc4ccc(C)c(F)c4F)c3C[C@H]2CN1C(=O)c1ccccc1` reads 0.223.
The result for `C=CCOC(=O)[C@H]1[C@@H]2C(=O)O[C@@H](c3ccccc3)[C@@H](c3ccccc3)N2[C@@H](c2ccc(OCCOC(=O)[C@H]3C[C@H]4C(=O)N[C@@H](CCCCNC(C)=O)C(=O)N4[C@H]3c3cccc(OCCO)c3)cc2)[C@]12C(=O)Nc1ccccc12` reads -0.114; that for `CC(C)c1ccc(NN2C(C(O)c3ccc(B(O)O)cc3)C=CC3C(=O)N(c4ccccc4)C(=O)C32)cc1` (stereo not given), 0.0571.
On to `CCCC=C(CCC)[C@@H](NC(=O)c1cccs1)c1ccc(C(F)(F)F)cc1`, for which the composite z-score was -0.0027.
The result for `COc1ccc(C#Cc2ccc3c(c2)[C@]2(C(=O)N3)[C@H](C(=O)Nc3nc4ccccc4s3)[C@H]3C(=O)O[C@H](c4ccccc4)[C@H](c4ccccc4)N3[C@@H]2c2ccc(O)cc2)cc1` reads 0.158; that for `CCCCCCc1nc(-c2cc(C)c(OC)c(C)c2)cc2c1[Si](C(C)C)(C(C)C)OC2`, -0.113; that for `COCCOC(=O)N1C(=O)[C@@]2(c3cc(C#Cc4ccc(OC)cc4)ccc31)[C@H](c1ccccc1OCCO)N1[C@H](c3ccccc3)[C@H](c3ccccc3)OC(=O)[C@H]1[C@@H]2C(=O)NC[C@H](O)c1ccccc1`, -0.115.
The result for `COC(=O)C(CC#Cc1ccc2c(c1)[C@]1(C(=O)N2)[C@H](c2ccc(OCCO)cc2)N2[C@H](c3ccccc3)[C@H](c3ccccc3)OC(=O)[C@H]2[C@@H]1C(=O)N1CCc2cc(OC)c(OC)cc2C1)C(=O)OC` reads -0.0326.
For `COCCOC(=O)N1C(=O)[C@@]2(c3cc(C#CCC(C(=O)OC)C(=O)OC)ccc31)[C@H](c1ccccc1OCCO)N1[C@H](c3ccccc3)[C@H](c3ccccc3)OC(=O)[C@H]1[C@@H]2C(=O)N1CCN(c2ncccn2)CC1`, the composite z-score was -0.0249.
The result for `O=C(c1ccccc1)N1C(=O)[C@]2(COC(c3ccc(OCCCO)cc3)=N2)Cc2ccccc21` reads -0.0249.
`COc1ccc([Si](C)(C)[C@@H]2[C@@H](CCO)O[C@]3(C(=O)N(Cc4ccc(N(C=O)c5ccccc5)cc4)c4ccccc43)[C@H]2C)cc1` displayed a composite z-score of -0.0621.
The same measure for `O=C1c2ccccc2[C@](Cc2ccccc2I)(C(=O)NCC(F)(F)F)[C@H](c2ccc(CO)cc2)N1Cc1ccccc1Cl`: -0.0811; for `COCCOC(=O)N1C(=O)[C@@]2(c3cc(C#CCCO)ccc31)[C@H](C(N)=O)[C@H]1C(=O)O[C@H](c3ccccc3)[C@H](c3ccccc3)N1[C@@H]2c1ccc(O)cc1`: -0.118; for `C=C(CCCC)/C(=C/C[C@@H](OC(=O)c1ccncc1)c1ccc(OCCO)cc1)c1cc(C(=O)OC)ccc1OC`: -0.123.
The same measure for `C=CCN1C(=O)[C@]2(O[C@H](CCn3cc([C@H](O)c4ccccc4)nn3)[C@@H]([Si](C)(C)c3ccc(OC)cc3)[C@@H]2C)c2ccccc21`: -0.156.
